This is part of a sample that, as a whole, favours compounds with a hit. Of some 83,000 tested, about 20% had one in any assay.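 Step 1: grow cells in 96-well plates. Step 2: add test compound at a single concentration. Step 3: incubate 48 h. Step 4: record percent growth.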 A number with no mark means an inactive call. Activity calls are given as the source filed them. The calls were made as follows: active = growth percent below 10; inactive = the rest.

What all share (test): NCI-60 one-dose screen, 48 h (100 = growth as untreated, 0 = no growth, -100 = all killed)
Common to all, as to conditions: 10 µM unless noted

Test [1] relates to SK-MEL-2 melanoma.
The test system of test [2] is EKVX NSCLC.
Test [3] deals with SN12C renal.
The test system of test [4] is UO-31 renal.
Test [5] has as its system TK-10 renal.
Test [6] has as its system ACHN renal.
The test system of test [7] is CAKI-1 renal.
Test [8] relates to A498 renal.
The subject of test [9] is CCRF-CEM leukemia.
Test [10] relates to MOLT-4 leukemia.
Test [11] has as its system SR leukemia.
Test [12] deals with RPMI-8226 leukemia.
The subject of test [13] is OVCAR-8 ovarian.
The test system of test [14] is OVCAR-5 ovarian.
The test system of test [15] is OVCAR-4 ovarian.
In test [16] the test system is SK-OV-3 ovarian.
In test [17] the test system is IGROV1 ovarian.
Test [18] concerns OVCAR-3 ovarian.
Test [19] deals with HS 578T breast.
The subject of test [20] is NCI/ADR-RES ovarian.

Turning to `O=C(CC(=O)C(F)(F)C(F)(F)C(F)(F)F)c1cc2ccccc2o1`, the growth in test [1] is 106%; in test [2], 100%; in test [3] it was 103%; in test [4], 87.5%; in test [5], 108%; in [6], 110%. Also, the growth in test [7] was 94.8%; in test [8], 125%; in [9], 102%; in test [10] it was 102%; in [11], 101%; in [12], 109%. For the same compound, the growth in [13] was 102%; in [14], 103%; in [15] it was 98.6%; in [16], 105%; in test [17], 110%; in test [18], 106%. For the same compound, the growth in test [19] was 103%; in [20] it was 102%.
Consider `O=c1c2cc(Cl)ccc2oc2ccc(OCCCCCN3CCCCCC3)cc12`, for which the growth in [1] was 96.5%; in [2] it was 89.6%; in test [3], 80.9%; in test [4] it was 78.6%; in test [5], 89.2%; in test [6] it was 110%. Also, the growth in [7] is 94.6%; in [8] it was 68.9%; in [9] it was 60.5%; in test [10], 48.5%; in [11] it was 47.5%; in test [12] it was 60.3%. The growth in [13] was 82.1%; in [14], 97.9%; in [15] it was 91.8%; in test [16], 78.9%; in [17], 90.6%; in test [18], 81.5%. Moreover, the growth in test [19] is 83%; in test [20], 85.7%.
Regarding `CCN(CC)c1cc(C)c(Cc2c(OC)ccc3ccccc23)cc1C`, the growth in test [1] was 94.4%; in test [2], 93.4%; in [3], 91.2%; in test [4] it was 73.1%; in [5], 95.6%; in [6], 99.4%. Moreover, the growth in test [7] was 93.1%; in [8] it was 96.6%; in test [9], 102%; in [10], 79.7%; in test [11] it was 85.5%; in test [12], 102%. Besides, the growth in test [13] is 96.8%; in [14] it was 102%; in test [15] it was 96.9%; in test [16], 83.4%; in [17], 88.6%; in test [18], 106%. The growth in test [19] is 81%; in test [20], 103%.
Consider `Cc1nn(-c2cccc(Cl)c2)c(C)c1N=Nc1ccc(Br)cc1`, for which the growth in [1] was 102%; in [2] it was 87.5%; in [3], 94.4%; in [4], 86.5%; in test [5] it was 90.1%; in test [6], 92%. Besides, the growth is 86.7% in test [7]; 83% in [8]; 97.3% in [9]; 98.9% in test [10]; 92.7% in test [11]; 95.4% in test [12]. Also, the growth is 97.4% in [13]; 94.1% in [14]; 94.5% in test [15]; 92.3% in test [16]; 100% in [17]; 112% in test [18]. Besides, the values for the growth in test [19] and in [20] were 96.6% and 105%, respectively.
As for `O=C1CCCN1C(O)CCN(Cc1ccccc1)Cc1ccc(Cl)cc1` (stereo not given), the growth in [1] was 101%; in test [2] it was 101%; in [3] it was 101%; in test [4], 84.9%; in [5], 109%; in test [6], 108%. Also, the growth in test [7] is 97.3%; in [8], 109%; in test [9], 91.7%; in [10], 89.9%; in test [11], 83%; in test [12], 98.5%. Also, the growth in [13] is 96.7%; in [14] it was 99.2%; in test [15], 103%; in test [16], 101%; in [17] it was 100%; in test [18] it was 108%. Also, the growth in test [19] was 104%; in test [20], 106%.
With `O=c1oc2ccccc2cc1-c1cc(-c2ccc(-c3cc(-c4cc5ccccc5oc4=O)nc(-c4cc5ccccc5oc4=O)c3)cc2)cc(-c2cc3ccccc3oc2=O)n1`, the growth in [1] was 106%; in test [2] it was 96%; in [3], 102%; in [4], 88.3%; in [5], 129%; in test [6], 100%. Moreover, the growth in test [7] is 105%; in test [8], 98.1%; in test [9], 92.9%; in [10] it was 86.8%; in test [11] it was 93.7%; in test [12] it was 98.2%. For the same compound, the growth in test [13] was 103%; in test [14] it was 119%; in test [15], 100%; in [16], 94.3%; in test [17], 105%; in test [18] it was 110%. Further, the growth in [19] was 104%; in test [20] it was 108%.
For the compound `CCOC(=O)C1=C(C(=O)OCC)N(c2cc(OC)c(OC)c(OC)c2)C(N)=C(C#N)C1c1cc(=O)[nH]c2ccccc12` (stereo not given), the growth in test [1] was 115%; in test [2] it was 89.3%; in test [3], 98.5%; in test [4] it was 76.8%; in test [5], 100%; in test [6], 97.6%. In addition, the growth in test [7] is 87%; in [8] it was 78.1%; in test [9], 113%; in test [10] it was 100%; in test [11] it was 93.5%; in [12], 114%. The growth in [13] was 105%; in test [14], 101%; in test [15], 101%; in test [16], 97%; in test [17] it was 98.2%; in test [18], 110%. Also, the growth in test [19] was 97.2%; in [20], 101%.
On to `S=C(Cc1ccccc1)N1CCN(c2ccccc2Cl)CC1`, for which the growth was 99.7% in [1]; 94.5% in [2]; 107% in test [3]; 82.4% in test [4]; 116% in test [5]; 108% in test [6]. Moreover, the growth was 85.2% in [7]; 90.7% in [8]; 89.1% in test [9]; 82.1% in test [10]; 70.3% in [11]; 95.1% in [12]. Moreover, the growth in [13] was 99.1%; in [14], 97.6%; in test [15], 105%; in test [16] it was 101%; in test [17], 110%; in test [18], 106%. The growth is 97.3% in test [19] and 96.7% in test [20].
As for `COc1ccc2c(c1)OC1=C(C(=O)OC1)C2c1cc(OC)c2c(c1)OCCO2` (stereo not given), the growth was 41.3% in [1]; 55.5% in test [2]; 27.5% in [3]; 46.2% in [4]; 76.2% in test [5]; 27.8% in test [6]. Besides, the growth is 48.1% in test [7]; -1.6% (active) in test [8]; 15% in test [9]; 20.8% in test [10]; 27.3% in test [11]; 25% in test [12]. Besides, the growth in test [13] is 20.7%; in test [14], 32.4%; in test [15], 48%; in test [16] it was -2.33% (active); in [17] it was 19.3%; in test [18], -30.4% (active). In addition, the growth in [19] is 29.6%; in test [20], 13.9%.
For the compound `O=S1(=O)NCCN1CCNc1nccc(-c2c(-c3cccc(O)c3)nc3sccn23)n1`, the growth in test [1] was 72.1%; in test [2], 111%; in [3], 95.2%; in test [4], 116%; in test [5] it was 130%; in [6], 97%. In addition, the growth is 80.8% in test [7]; 118% in test [8]; 88.1% in test [9]; 110% in [10]; 62.2% in [11]; 102% in test [12]. For the same compound, the growth in test [13] was 103%; in test [14] it was 91.9%; in test [15] it was 131%; in [16], 97.4%; in [17], 105%; in test [18], 108%. Also, the growth is 95.9% in test [19] and 107% in [20].
For `CCOC(=O)Nc1ccc2nc(Sc3ccc(Cl)cc3)sc2c1`, the growth in test [1] was 46.8%; in [2], 57.6%; in test [3], 40.4%; in test [4] it was 43.9%; in [5] it was 53.1%; in test [6], 61.5%. Moreover, the growth in test [7] was 19.2%; in [8], 58%; in test [9], 20.2%; in test [10] it was 37.8%; in test [11] it was 9.2% (active); in test [12] it was 21.5%. Also, the growth in [13] is 44.6%; in test [14] it was 85.9%; in test [15], 50.3%; in test [16], 22.5%; in test [17] it was 43.4%; in test [18], 0.656% (active). For the same compound, the growth is 50.8% in test [19] and 14% in [20].
Regarding `COc1ccc(-c2nc3c(c(-c4ccc(Cl)cc4)nn3-c3ccccc3)c(-c3ccc(O)cc3)c2C#N)cc1`, the growth in test [1] was 62.4%; in test [2], 49.6%; in test [3], -26.7% (active); in test [4], 36.8%; in [5], 93.7%; in test [6] it was 50.7%. The growth in test [7] was 40.1%; in [8], 61.4%; in test [9], 12.6%; in [10], 14.4%; in test [11], -29.9% (active); in test [12] it was -33% (active). Also, the growth in [13] was 61.3%; in test [14] it was 78.9%; in test [15], 47.5%; in test [16], 84.5%; in test [17], 72.4%; in test [18], 34.1%. Further, the growth in [19] was 24.6%; in test [20] it was 54.6%.
Turning to `CCOC(=O)C#Cc1c(C(=O)OCC)nnn1[C@@H]1O[C@H](COC(C)=O)[C@@H](OC(C)=O)[C@H]1OC(C)=O`, the growth in test [1] is 95.8%; in test [2], 103%; in test [3] it was 88.5%; in test [4], 65%; in [5], 62.3%; in [6], 53.2%. In addition, the growth in test [7] is 4.56% (active); in [8], 102%; in [9], 48.3%; in test [10], 79.9%; in [11], 22.8%; in [12], 94.8%. The growth in test [13] was 94.1%; in test [14], 100%; in [15] it was 104%; in [16] it was 109%; in test [17] it was 91.5%; in [18], 62.1%. The growth is 96.2% in [19] and 104% in test [20].
`CCCCCN(CCCCC)C(=O)C(CCC(=O)O)NC(=O)c1ccc(Cl)c(Cl)c1` (stereo not given): the growth was 105% in [1]; 109% in test [2]; 100% in [3]; 80.4% in test [4]; 124% in [5]; 100% in test [6]. The growth in test [7] is 91.3%; in test [8] it was 83.8%; in test [9], 114%; in test [10] it was 102%; in [11] it was 94.4%; in test [12], 118%. In addition, the growth is 106% in [13]; 102% in test [14]; 115% in test [15]; 114% in test [16]; 107% in test [17]; 113% in test [18]. Further, the growth in [19] is 102%; in test [20], 106%.
Take `COc1cc(C2CC(c3ccc(C)cc3)=NN2C=O)ccc1Oc1nc2c(c(=O)n(C)c(=O)n2C)n1C` (stereo not given): the growth in test [1] was 121%; in test [2], 80.1%; in [3] it was 52.4%; in test [4] it was 63.1%; in test [5], 113%; in test [6], 88.1%. Also, the growth is 79.2% in test [7]; 76.9% in [8]; 83.8% in test [9]; 67.2% in test [10]; 85.7% in test [11]; 72.1% in [12]. Besides, the growth was 92.4% in test [13]; 102% in [14]; 77.8% in test [15]; 124% in test [16]; 82.6% in test [17]; 105% in test [18]. The growth in test [19] was 80.2%; in test [20], 63%.
